# Measured values published in the supplement of paper PMC8728848.
# Shown is part of a subset that was picked to be rich in the strongest signals.
# Key:
# Assay in all cases: glycan array binding signal (z-score within array); higher = stronger binding
# Settings in all cases: glycan notation: IUPAC condensed, linker removed
# [1] = target: Fuc(a1-2)Gal(b1-4)[Fuc(a1-3)]GlcNAc
# Summary of the method: (§1)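 Negative Z-scores can be read as non-binding. The Z-score is calculated within each array and then averaged across arrays of one protein sequence at different concentrations or buffers and across linkers. Arrays, 3228 in all, were curated from the Consortium for Functional Glycomics database and kept only where the protein sequence was available.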
# [2] = target: Fuc(a1-2)[Gal(a1-3)]Gal(b1-3)GlcNAc(b1-2)Man(a1-3)[Fuc(a1-2)[Gal(a1-3)]Gal(b1-3)GlcNAc(b1-2)Man(a1-6)]Man(b1-4)GlcNAc(b1-4)GlcNAc
# Summary of the method: as §1
# [3] = target: Fuc(a1-2)[Gal(a1-3)]Gal(b1-4)[Fuc(a1-3)]GlcNAc
# Summary of the method: as §1
# [4] = target: Fuc(a1-2)[GalNAc(a1-3)]Gal
# Summary of the method: as §1
# [5] = target: Fuc(a1-2)[GalNAc(a1-3)]Gal(b1-4)[Fuc(a1-3)]GlcNAc
# Summary of the method: as §1
# [6] = target: Fuc(a1-3)[Gal(b1-4)]GlcNAc(b1-2)Man(a1-3)[Fuc(a1-3)[Gal(b1-4)]GlcNAc(b1-2)Man(a1-6)]Man(b1-4)GlcNAc(b1-4)GlcNAc
# Summary of the method: as §1
# [7] = target: Fuc(a1-3)[Gal(b1-4)]GlcNAc(b1-2)Man(a1-3)[Fuc(a1-3)[Gal(b1-4)]GlcNAc(b1-2)Man(a1-6)]Man(b1-4)GlcNAc(b1-4)[Fuc(a1-6)]GlcNAc
# Summary of the method: as §1
# [8] = target: Fuc(a1-3)[Gal(b1-4)]GlcNAc(b1-4)Gal(b1-4)[Fuc(a1-3)]GlcNAc
# Summary of the method: as §1
# [9] = target: Gal(a1-3)Gal(b1-4)GlcNAc(b1-2)Man
# Summary of the method: as §1
# [10] = target: Gal(a1-3)Gal(b1-4)GlcNAc(b1-3)GalNAc
# Summary of the method: as §1
# Gal(b1-3)Gal(b1-4)GlcNAc = target: Gal(b1-3)Gal(b1-4)GlcNAc
# Summary of the method: as §1
# [11] = target: Gal(b1-3)GlcNAc(b1-2)[Gal(b1-3)GlcNAc(b1-6)]Man(a1-6)[Gal(b1-3)GlcNAc(b1-2)Man(a1-3)]Man(b1-4)GlcNAc(b1-4)GlcNAc
# Summary of the method: as §1
# [12] = target: Gal(b1-4)GlcNAc(b1-2)Man(a1-3)[Gal(b1-4)GlcNAc(b1-2)Man(a1-6)][GlcNAc(b1-4)]Man(b1-4)GlcNAc(b1-4)[Fuc(a1-6)]GlcNAc
# Summary of the method: as §1
# [13] = target: Gal(b1-4)GlcNAc(b1-3)Gal(b1-4)GlcNAc(b1-3)Gal(b1-4)GlcNAc(b1-3)Gal(b1-4)GlcNAc(b1-2)Man(a1-3)[Gal(b1-4)GlcNAc(b1-3)Gal(b1-4)GlcNAc(b1-3)Gal(b1-4)GlcNAc(b1-3)Gal(b1-4)GlcNAc(b1-2)Man(a1-6)]Man(b1-4)GlcNAc(b1-4)[Fuc(a1-6)]GlcNAc
# Summary of the method: as §1
# [14] = target: Gal(b1-4)GlcNAc(b1-3)Gal(b1-4)GlcNAc(b1-3)Gal(b1-4)GlcNAc(b1-3)Gal(b1-4)GlcNAc(b1-2)[Gal(b1-4)GlcNAc(b1-3)Gal(b1-4)GlcNAc(b1-3)Gal(b1-4)GlcNAc(b1-3)Gal(b1-4)GlcNAc(b1-6)]Man(a1-6)[Gal(b1-4)GlcNAc(b1-3)Gal(b1-4)GlcNAc(b1-3)Gal(b1-4)GlcNAc(b1-3)Gal(b1-4)GlcNAc(b1-2)Man(a1-3)]Man(b1-4)GlcNAc(b1-4)[Fuc(a1-6)]GlcNAc
# Summary of the method: as §1
# [15] = target: Gal(b1-4)GlcNAc(b1-3)Gal(b1-4)GlcNAc(b1-3)Gal(b1-4)GlcNAc(b1-3)Gal(b1-4)GlcNAc(b1-3)Gal(b1-4)GlcNAc(b1-2)Man(a1-3)[Gal(b1-4)GlcNAc(b1-3)Gal(b1-4)GlcNAc(b1-3)Gal(b1-4)GlcNAc(b1-3)Gal(b1-4)GlcNAc(b1-3)Gal(b1-4)GlcNAc(b1-2)Man(a1-6)]Man(b1-4)GlcNAc(b1-4)GlcNAc
# Summary of the method: as §1
# [16] = target: Gal(b1-4)GlcNAc(b1-3)Gal(b1-4)GlcNAc(b1-3)Gal(b1-4)GlcNAc(b1-3)Gal(b1-4)GlcNAc(b1-3)Gal(b1-4)GlcNAc(b1-2)Man(a1-3)[Gal(b1-4)GlcNAc(b1-3)Gal(b1-4)GlcNAc(b1-3)Gal(b1-4)GlcNAc(b1-3)Gal(b1-4)GlcNAc(b1-3)Gal(b1-4)GlcNAc(b1-2)Man(a1-6)]Man(b1-4)GlcNAc(b1-4)[Fuc(a1-6)]GlcNAc
# Summary of the method: as §1
# [17] = target: Gal(b1-4)GlcNAc(b1-6)GalNAc
# Summary of the method: as §1
# Gal4S6S(b1-4)GlcNAc = target: Gal4S6S(b1-4)GlcNAc
# Summary of the method: as §1
# GalNAc(b1-4)GlcNAc = target: GalNAc(b1-4)GlcNAc
# Summary of the method: as §1
# [18] = target: GalNAc(b1-4)GlcNAc(b1-3)GalNAc(b1-4)GlcNAc
# Summary of the method: as §1
# GalNAc4S6S(b1-4)GlcNAc = target: GalNAc4S6S(b1-4)GlcNAc
# Summary of the method: as §1
# GalNAc6S(b1-4)GlcNAc = target: GalNAc6S(b1-4)GlcNAc
# Summary of the method: as §1
# [19] = target: Glc(a1-4)Glc(a1-4)Glc(a1-4)Glc
# Summary of the method: as §1
# [20] = target: GlcNAc(a1-4)Gal(b1-4)GlcNAc
# Summary of the method: as §1
# [21] = target: GlcNAc(b1-2)Man(a1-3)[GlcNAc(b1-2)Man(a1-6)]Man(b1-4)GlcNAc(b1-4)[Fuc(a1-6)]GlcNAc
# Summary of the method: as §1
# [22] = target: GlcNAc(b1-3)Gal(b1-4)GlcNAc(b1-3)Gal(b1-4)GlcNAc(b1-2)Man(a1-3)[GlcNAc(b1-3)Gal(b1-4)GlcNAc(b1-3)Gal(b1-4)GlcNAc(b1-2)Man(a1-6)]Man(b1-4)GlcNAc(b1-4)GlcNAc
# Summary of the method: as §1
# [23] = target: GlcNAc(b1-3)Gal(b1-4)GlcNAc(b1-3)Gal(b1-4)GlcNAc(b1-3)Gal(b1-4)GlcNAc(b1-2)Man(a1-3)[GlcNAc(b1-3)Gal(b1-4)GlcNAc(b1-3)Gal(b1-4)GlcNAc(b1-3)Gal(b1-4)GlcNAc(b1-2)Man(a1-6)]Man(b1-4)GlcNAc(b1-4)[Fuc(a1-6)]GlcNAc
# Summary of the method: as §1
# [24] = target: GlcNAc(b1-3)Gal(b1-4)GlcNAc(b1-3)Gal(b1-4)GlcNAc(b1-3)Gal(b1-4)GlcNAc(b1-2)[GlcNAc(b1-3)Gal(b1-4)GlcNAc(b1-3)Gal(b1-4)GlcNAc(b1-3)Gal(b1-4)GlcNAc(b1-6)]Man(a1-6)[GlcNAc(b1-3)Gal(b1-4)GlcNAc(b1-3)Gal(b1-4)GlcNAc(b1-3)Gal(b1-4)GlcNAc(b1-2)Man(a1-3)]Man(b1-4)GlcNAc(b1-4)[Fuc(a1-6)]GlcNAc
# Summary of the method: as §1
# [25] = target: GlcNAc(b1-4)GlcNAc(b1-4)GlcNAc(b1-4)GlcNAc(b1-4)GlcNAc(b1-4)GlcNAc
# Summary of the method: as §1
binder,measurement,setting,value
"HopZSSI-T (Helicobacter pylori), B5Z6D0 (protein) MGSSHHHHHHSSGLVPRGSHMENLYFQGEDNGFFISAGYQIGEAAQMVKNTGELKKLSDTYENLSNLLTNFNNLNQAVTNASSPSEINAAIDNLKANTQGLTGEKTNSPAYQAVYLALNAAVGLWNVIAYNVQCGPGNSSQQSVTFEGQPGHNSSSINCNLTGYNNGVSGPLSIDNFKQLNQAYQVLQQALKQGVPVLNNTNQKIEVKVTTQTNGQSSKETTTTTTTNDAQTLLQEASKMIDVLTTNCPWVNHNPGQNGGAPWGLIRQECVSGFATEFSAVTSMIKNAQEIVTQAQSLNANQNNQNAPQDFNPYTSADRAFAQNMLNHAQAQAKILELADQMKKDLNTIPSQFITNYLAACRIDGTTPSQGVTNNTWGAGCAYVEETITALNNSLAHFGTQAEQIKQSELLARTILDFRGSLSTLNSTYNSITTTASNTPNSPFLKNLISQSTNPNNPGGLQAVYQVNQSAYSQLLSATQELGHNPFRRIGLISSQT",glycan array binding signal (z-score),[1],-0.221
same,glycan array binding signal (z-score),[2],-0.111
same,glycan array binding signal (z-score),[3],0.174
same,glycan array binding signal (z-score),[4],-0.229
same,glycan array binding signal (z-score),[5],-0.057
same,glycan array binding signal (z-score),[6],-0.248
same,glycan array binding signal (z-score),[7],-0.378
same,glycan array binding signal (z-score),[8],-0.536
same,glycan array binding signal (z-score),[9],-0.247
same,glycan array binding signal (z-score),[10],-0.615
same,glycan array binding signal (z-score),Gal(b1-3)Gal(b1-4)GlcNAc,-0.409
same,glycan array binding signal (z-score),[11],0.014
same,glycan array binding signal (z-score),[12],-0.305
same,glycan array binding signal (z-score),[13],1.74
same,glycan array binding signal (z-score),[14],0.699
same,glycan array binding signal (z-score),[15],2.12
same,glycan array binding signal (z-score),[16],1.86
same,glycan array binding signal (z-score),[17],1.25
same,glycan array binding signal (z-score),Gal4S6S(b1-4)GlcNAc,-0.807
same,glycan array binding signal (z-score),GalNAc(b1-4)GlcNAc,2.32
same,glycan array binding signal (z-score),[18],0.498
same,glycan array binding signal (z-score),GalNAc4S6S(b1-4)GlcNAc,3.87
same,glycan array binding signal (z-score),GalNAc6S(b1-4)GlcNAc,9.12
same,glycan array binding signal (z-score),[19],-0.263
same,glycan array binding signal (z-score),[20],0.109
same,glycan array binding signal (z-score),[21],0.081
same,glycan array binding signal (z-score),[22],1.48
same,glycan array binding signal (z-score),[23],1.5
same,glycan array binding signal (z-score),[24],1.12
same,glycan array binding signal (z-score),[25],-0.476
